# Data published in PubChem BioAssay AID624483 (NMMLSC, 2012).
# Out of some 360,000 compounds screened, about 11,000 (3.1%) were called active. Another 2% or so got no clear call; they are omitted. Rule as the data show it: active = fluorescence intensity above about 16000; inconclusive = no clear call, values can overlap the other calls; inactive = below that. For the sample, actives were picked, then their nearest neighbours and some compounds at random.
# Experiment: compound fluorescence in toxin protease inhibitor counterscreen, primary screen, artefact control for toxin protease inhibitor project, biochemical, multiplex microsphere, HTS (AID 624483)
# Details: compound autofluorescence counterscreen, microsphere flow cytometry; active compounds read high
row,Structure (SMILES),fluorescence intensity
1,CN1CCN(C(=O)N2c3ccccc3CCc3ccccc32)CC1,4530 (inactive)
2,O=S1(=O)CC(N2CCN(CCO)CC2)CN1Cc1cn(Cc2cccc(Cl)c2)nn1 (stereo not drawn),5760 (inactive)
3,CCOC(=O)CSc1nc2c(sc(=S)n2CCc2ccccc2)c(=O)n1Cc1ccco1,16400 (active)
4,CCCOn1c(-n2nc(C)cc2C)nc2ccccc2c1=O,23500 (active)
5,COc1ccc(N2CCN(C(=O)c3cn(C)c4ccc(S(=O)(=O)N5CCOCC5)cc4c3=O)CC2)cc1,5270 (inactive)
6,CCCCOCCCNC(=O)C[C@@H]1C[C@@]2(C(=O)OC)CCCCC=C2N(CCC2=CCCCC2)C1=O,6000 (inactive)
7,CC(=O)Nc1cnc(-c2ccc(O)cc2C)cn1,3960 (inactive)
8,CC=CCn1c(SCCCc2ccccc2)nc2c1c(=O)[nH]c(=O)n2C,3020 (inactive)
9,O=C(NCc1ccccc1Cl)C1CCN(S(=O)(=O)N2CCOCC2)CC1,5690 (inactive)
10,Cc1ccc(CNC(=O)Nc2nnc([C@H]3C[C@H](O)[C@@H](CO)O3)s2)cc1,2810 (inactive)
11,Cc1ccc(NC(=O)c2ccc(S(=O)(=O)NCC3CCCO3)cc2)cc1C (stereo not drawn),4660 (inactive)
12,CCCNC(=O)C1(C)CCN(Cc2ccc(Cl)c(Cl)c2)C1 (stereo not drawn),4070 (inactive)
13,CCCCn1c(N)c(N(CC)C(=O)/C=C/c2ccco2)c(=O)[nH]c1=O,3280 (inactive)
14,Cc1cc(Br)cn2c(Cc3cccc(F)c3)c(-c3cccc(Br)c3)nc12,5680 (inactive)
15,COCCn1c(SCC(=O)c2[nH]c(C)c(C(C)=O)c2C)nc2ccccc2c1=O,3120 (inactive)
16,CCCCCc1c(-c2cccc(Br)c2)ncn1CCc1ccccc1OC,5900 (inactive)
17,COc1ccc(C2=NS(=O)(=O)N(C)C(C(=O)N3CCCCC3)=C2)cc1,5200 (inactive)
18,CCCCn1nc(C(=O)Nc2cccc(C(=O)NC3CC3)c2)c2ccccc2c1=O,3390 (inactive)
19,O/N=C(\C[n+]1ccccc1)c1ccc(Br)cc1,3050 (inactive)
20,COc1ccc(-c2noc(CSc3ccc(C)cc3)n2)cc1,24000 (active)
21,Cc1noc(C)c1CSc1nnc2ccc3ccccc3n12,23000 (active)
22,O=C(COc1ccc([N+](=O)[O-])cc1Cl)Nc1ccc2[nH]c(=O)[nH]c2c1,4100 (inactive)
23,O=S1(=O)CC(N2CCSCC2)CN1Cc1cn(Cc2cccc(Cl)c2)nn1 (stereo not drawn),5080 (inactive)
